The list is not random: actives were taken first. Their share in the collection is about 19%.
AMA1 RON2 block – disrupts binding of P. falciparum AMA1 to RON2; Potency, µM (highest dose often 58.2 µM), most hits filed as inhibitors; AID 720542; AlphaScreen AMA1-biotinylated RON2 peptide binding; 360,000 compounds, 0.2% hits; note: nearly all actives have a fitted effect of over 45% in size
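AMA1 (3D7) with his tag at 25 nM final met compounds first, then biotinylated RON2 peptide at 25 nM; detection used donor plus acceptor beads, 10 µg/mL apiece, read by AlphaScreen after 30 min at room temperature.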
Pf growth 48h – P. falciparum growth inhibition at 48 hours (one generation). P. falciparum luciferase growth in erythrocytes, 48 h. Potency, µM (top dose mostly 28.7 µM), hits mostly inhibitors. 310,000 compounds, 5.9% hits. AID 504832
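Here the parasites carry a stable luciferase gene and grow inside erythrocytes in Albumax-based RPMI medium with compound for one erythrocytic cycle. Activity is scored as loss of luminescent signal.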
Shiga toxin inh – inhibitors of Shiga toxin in Vero cells | AID 2315 | Vero cells, Shiga toxin protein synthesis inhibition reporter | 290,000 compounds, 9.2% hits | inhibition, % at 38.7 µM; in the data active = inhibition mostly above about 28%, no sharp cut-off; inactive = mostly below about 43%
CHX counter – counter-screen hit for Shiga toxin inhibitors, cycloheximide; cell reporter, cycloheximide protein synthesis inhibition counterscreen; max response, %; 300,000 compounds, 12% hits; in the data active = max response mostly above about 13%, no sharp cut-off; inactive = mostly below about 14%; note: read at 38.3 µM for the half of the compounds with a filed dose
SARS PLpro yeast – inhibitors of SARS-CoV papain-like protease in yeast. S. cerevisiae expressing SARS-CoV PLpro, growth rescue. AID 485353. Potency, µM (titrated, usually from 32.9 µM), actives largely listed as activators. 330,000 compounds, 0.19% hits; calls by dose curve; note: nearly all actives have a fitted effect of over 55% in size
Pf growth 96h – P. falciparum growth inhibition at 96 hour, primary screen for plastid delayed-death inhibitors | P. falciparum luciferase reporter growth, 96 h | Potency, µM (highest dose often 28.7 µM), actives largely listed as inhibitors | 320,000 compounds, 6.9% hits
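Readout is luminescence from an integrated firefly luciferase in P. falciparum. Red cells, 2% hematocrit and 0.05% parasitemia final, were cultured with compound through two parasite generations (96 hours) at 37 C, 5% CO2.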
A number is an active result; - = inactive; ? = inconclusive; . = not tested or not shown; [ ] = remark or other dose. Unless noted, calls come from the whole dose curve; as a rule, active = well fitted curve in the direction sought with a large enough effect; inconclusive = small, poorly fitted or top-dose-only effect, or another doubt; inactive = no such curve, though single readings can be large; an effect the other way counts as inactive or inconclusive.

SMILES	AMA1 RON2 block	Pf growth 48h	Shiga toxin inh	CHX counter	SARS PLpro yeast	Pf growth 96h
O=C(NC1CC2CCC1C2)c1ccc(CN2CCOCC2)cc1 (stereo not drawn)	-	-	116.7	33.6	-	.
Cc1ccc2c(CN3CCCc4ccccc43)cc(=O)oc2c1C	-	?	-	27.0	-	-
C=CCN(CC=C)c1nc2ccccc2nc1C(C#N)C(=O)OC(C)C (stereo not drawn)	-	10µM	-	-	-	?
Nc1nonc1-c1noc(COc2ccccc2Cl)n1	-	-	82.8	22.7	-	?
O=[N+]([O-])c1ccc(NCc2ccccc2N2CCC(CO)CC2)nc1	-	-[0.00184 µM]	-	-	-	-
COc1ccccc1Nc1nc(-c2sc(NC(=O)C(C)(C)C)nc2C)cs1	-	?	-	-	-	12µM
COc1ccc(Nc2nc(N3CCN(S(=O)(=O)N(C)C)CC3)nc3ccccc23)cc1	-	10µM	-	-	-	8.3µM
C[C@@H]1CN([C@H](C)CO)C(=O)CCCn2nncc2CO[C@@H]1CN(C)C(=O)Nc1ccc2c(c1)OCO2	-	.	.	.	.	.
C/C(=N\NC(=O)C1CCCN(S(=O)(=O)c2ccccc2)C1)c1cccnc1 (stereo not drawn)	-	-	-	-	-	9.3µM
CCOCCCN(Cc1ccco1)S(=O)(=O)c1csc(C(N)=O)c1	-	-	-	-	-	13µM
COc1ccc(-c2csc(NC(=S)NC(=O)/C=C/c3ccco3)n2)cc1Br	-	10.4µM	-	-	-	?
COCC(=O)Nc1ccc(N2CCCC2)c(S(=O)(=O)Nc2ccccc2OC)c1	-	2.6µM	.	.	-	5.2µM
COc1ccc([N+](=O)[O-])cc1NS(=O)(=O)c1cccc(C(=O)OC2CCOC2=O)c1 (stereo not drawn)	-[11.6 µM]	.	.	.	-	.
O=C(NNC1=NC2(CCCC2)Cc2ccccc21)c1ccncc1	-	-	-	-	-	?
O=[N+]([O-])c1ccccc1S(=O)(=O)N1CCCc2ccccc21	-	-	.	30	-	?
CCOC(=O)c1ccc(NC(=S)N2CCSC2c2ccc(OC)cc2)cc1 (stereo not drawn)	-	-	23	26	-	-
Cc1ccc(NC(=O)c2ccc(COc3ccccc3)o2)nc1	-	-	55	26	-	-
Cc1ccc(N2C(=O)NC(=O)/C(=C\C=C\c3ccco3)C2=O)cc1	-	-	56.3	61.0	-	-
CCOc1ccc(/C=N/NC(=O)C2CC2)cc1OC	-	-	-	-	-	?
CC1CCN(C(=O)c2cc3ccccc3c(=O)o2)CC1	-	-	43.8	-	-	-
COc1ccc(-c2csc(NC(=O)CCN3C(=O)C4CC=CCC4C3=O)n2)cc1OC (stereo not drawn)	-	10.4µM	.	.	-	?
COc1ccc(O)c(C(=O)CC(=O)c2ccc(F)cc2)c1	-	.	-	20	-	-
Cc1c(C(c2ccc(Br)cc2)c2c(C)n(C)n(-c3ccccc3)c2=O)c(=O)n(-c2ccccc2)n1C	-	-	.	-	-	-
Cc1ccc(C(=O)Nc2cc(S(=O)(=O)N3CCOCC3)ccc2N2CCCC2)cc1	-	?	.	.	-	-
Oc1ccccc1C=NCCCCCCN=Cc1ccccc1O	-	-	-	-	-	-
SMILES	AMA1 RON2 block	Pf growth 48h	Shiga toxin inh	CHX counter	SARS PLpro yeast	Pf growth 96h
CN(C)c1ccc(C(=O)N2CCN(c3cc(C(F)(F)F)nc4ccccc34)CC2)cc1	?	?	-	-	-	13µM
CCOc1ccc(C(Nc2cccnc2)c2cc(Cl)c3cccnc3c2O)cc1 (stereo not drawn)	-	?	-	-	-	?
Cc1ccc(C)c(CSC2=NCCN2S(=O)(=O)c2ccccc2)c1	-	?	-	-	-	?
CCN(CC)S(=O)(=O)c1ccc(Cl)c(C(=O)Nc2cc(C)nn2-c2ccccc2C(F)(F)F)c1	.	?	-	-	-	?
O=C(Nc1ccc(F)c(Cl)c1)N1CCCCCC1	-	-	52.2	25.6	-	-
Cc1cc(C)n(CC(=O)N2c3ccccc3Sc3ccccc32)n1	-	?	-	-	-	-
CC(=O)OC[C@H]1O[C@@H](O/N=C(\C)CCN2CCCCc3nc(C)c(C)cc32)[C@H](OC(C)=O)[C@@H](OC(C)=O)[C@@H]1OC(C)=O	.	-	-	-	-	-
O=C(OCc1nnc(-c2ccccc2)o1)c1cc(Cl)ccc1[N+](=O)[O-]	-	-	-	31.2	-	-
CC(C)c1ccccc1NC(=O)C1CC(=O)N(C2CCCC2)C1 (stereo not drawn)	-	-	-	-	-	-
COc1cc2c(cc1OC)C1O[C@](CCCCN3C(=O)c4ccccc4C3=O)(C2)Oc2c1c(=O)oc1ccccc21	.	?	-	-	-[6.58 µM]	?
COc1ccc(N/N=C(C)/C(=N/O)C(=O)Nc2ccccc2)cc1	-	-	74.2	29.1	-	-
Cc1ccnc(Nc2nc(-c3ccccc3)cs2)c1	-	-	89.5	55.3	-	-
O=C(N/N=C/c1ccccn1)c1ccc(N/N=C/c2ccccn2)cc1	-	?	63.4	28.6	-	?
Cc1ccc(C)n1-c1sc2c(c1C#N)CCC(C)C2 (stereo not drawn)	-	.	-	-	-	6.6µM
CN(C)/N=C/C=C1\CCC/C(=C/c2cccs2)C1=O	-	-	82	61	-	-
CCCCCCn1c(SCCOC)nc2c1c(=O)[nH]c(=O)n2C	-	-	-	-	-	-
C=CCn1c(=NC(=O)C2CC2)sc2cc(NC(C)=O)ccc21	-	.	-	27.7	-	-
CCCn1nc(C(=O)NNC(=O)CSC(C)C(=O)Nc2cc(C)on2)c2ccccc2c1=O (stereo not drawn)	-	-	-	-	-	-
CC(C)Nc1nc(NC(C)(C)C)nc(Oc2ccc(=O)n(C)n2)n1	-	-	-	-	-	-
C[C@H](CO)N1C[C@H](C)[C@@H](CN(C)C(=O)Nc2cccc(F)c2)Oc2ncc(Br)cc2C1=O	-	.	.	.	.	.
CC1CC1C(=O)Nc1cc(C(F)(F)F)ccc1N1CCOCC1 (stereo not drawn)	-	?	-	-	-	-
Cc1ccc(NC(=O)Cc2nnc(SCC(=O)NC3CCCC3)n2C)cc1C	-	-	-	-	-	-
Cc1ccc(S(=O)(=O)N(C)Cc2nc(-c3ccccn3)no2)cc1	-	-	-	-	-	.
COc1ccc(C(=O)OCC(=O)c2ccc(F)cc2)cc1OC	-	.	.	.	-	.
CC(NC(=O)COC(=O)c1ccc(N(C)C)cc1)c1ccccc1 (stereo not drawn)	-	12µM	-	-	-	-
SMILES	AMA1 RON2 block	Pf growth 48h	Shiga toxin inh	CHX counter	SARS PLpro yeast	Pf growth 96h
O=C(CSc1nnc(CCCN2C(=O)c3cccc4cccc(c34)C2=O)n1-c1ccccc1)NCCCN1CCOCC1	-	9.28µM	-	-	-	-
O=C(NCCCn1ccnc1)Nc1ccc2c(c1)OCO2	-	-	75.8	38.7	-	-
CCOc1ncccc1C(=O)Nc1ccc2nc(C)sc2c1	-	-	50.3	13.6	-	-
CCCCCN(C(=O)CCC(=O)OCC(=O)N1CCCCC1CC)c1c(N)n(CCCC)c(=O)[nH]c1=O (stereo not drawn)	-	.	.	.	.	.
CCc1nc2c(OCc3ccc(C(F)(F)F)cc3)cccn2c1N(C=O)Cc1ccc(OC)cc1	-	.	.	.	.	.
CC[C@]1(O)CC2CN(CCc3c([nH]c4ccccc34)[C@@](C(=O)OC)(c3cc4c(cc3OC)N(C)[C@H]3[C@@](O)(C(=O)OC)[C@H](OC(C)=O)[C@]5(CC)C=CCN6CC[C@]43[C@@H]65)C2)C1 (stereo partly drawn)	.	0.48µM	.	.	.	0.85µM
NC(=O)c1sc2nc3c(c(-c4ccco4)c2c1N)CCCC3	-	-	-	-	-	-
O=C(Nc1nccs1)c1ccc(COc2ccc(F)cc2)o1	-	-	-	32	-	-

Compound activity as filed in PubChem BioAssay.
